An excerpt weighted towards active compounds, which were near 3.8% of everything screened.
MT1-MMP txn act – MT1-MMP promoter transcription activation | HT1080 MT1-MMP promoter luciferase reporter, luminescence, overnight; active compounds read high | activation factor at 10 µM | 86,000 tested, 0.16% active | AID 750;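 active means activation factor of at least 2 for MT1-MMP transcription at 10 µM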
ERa coact pot – ER-alpha (human) coactivator binding potentiation. TR-FRET ERalpha-LBD/SRC-Cy5 coactivator binding, 2 h; 100 = basal binding, no effect. coactivator binding (% of control), % at 25.6 µM. 86,000 tested, 1.3% active; in the data active means activity above about 200%;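 further: binding measured in presence of low estradiol as agonist stimulus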
ERb coact inh – blocks coactivator binding to human estrogen receptor beta | inhibition, % at 25.6 µM | TR-FRET ER-beta LBD / SRC1-Cy5 peptide binding; receptor agonist-loaded with 1 µM estradiol | AID 633 | 86,000 tested, 1.3% active | Q92731;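 active means compounds whose percent inhibition of the receptor-coactivator binding signal exceeds about 50% in the single-dose screen, limit read from the data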
Target sequence (Q92731 whole entry, looked up, the tested form may be a part): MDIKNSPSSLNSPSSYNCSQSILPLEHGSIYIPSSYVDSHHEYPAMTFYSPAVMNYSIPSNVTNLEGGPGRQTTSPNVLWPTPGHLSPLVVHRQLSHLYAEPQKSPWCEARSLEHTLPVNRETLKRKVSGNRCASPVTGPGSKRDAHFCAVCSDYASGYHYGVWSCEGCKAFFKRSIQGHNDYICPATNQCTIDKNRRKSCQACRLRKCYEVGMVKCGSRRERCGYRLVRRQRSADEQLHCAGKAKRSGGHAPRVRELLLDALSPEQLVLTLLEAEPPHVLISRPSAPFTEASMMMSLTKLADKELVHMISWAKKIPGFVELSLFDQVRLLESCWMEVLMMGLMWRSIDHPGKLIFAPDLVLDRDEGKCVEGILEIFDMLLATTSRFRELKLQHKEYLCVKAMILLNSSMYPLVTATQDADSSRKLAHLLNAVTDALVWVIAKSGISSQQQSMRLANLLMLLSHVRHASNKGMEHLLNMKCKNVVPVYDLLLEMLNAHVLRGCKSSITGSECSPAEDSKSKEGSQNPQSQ
ERa coact inh – blocks coactivator binding to human estrogen receptor alpha | P03372 | TR-FRET ER-alpha LBD / SRC-1 peptide, estradiol-bound | inhibition, % at 25.6 µM | 86,000 tested, 1.7% active; in the data active means inhibition above about 50%
Smad3 inh – blocks human Smad3 binding to FoxH1 peptide. P84022. TR-FRET Smad3/Dy647-FoxH1 peptide binding, europium anti-His. inhibition, % at 25 µM. 88,000 tested, 0.29% active. AID 630;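 active means compounds that reduce the energy-transfer binding signal between the protein and its labelled peptide by more than half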
Candida biofilm – kills Candida albicans biofilms; C. albicans biofilm + clotrimazole, Alamar Blue; inhibition, % at 6 µM; 85,000 tested, 0.14% active; AID 834;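 active means inhibition above 20%; inactive means inhibition below 20%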;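 further: preformed 24 hr biofilms exposed to compound for 48 hr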
A number is an active result; n = inactive; x = not tested or not shown; [ ] = remark or other dose.

SMILES | MT1-MMP txn act | ERa coact pot | ERb coact inh | ERa coact inh | Smad3 inh | Candida biofilm
C[C@@]12CC[C@@H]3[C@H](CCC4=CC(=O)CC[C@]43C)[C@H]1CC[C@H]2C(=O)COS(=O)(=O)c1ccc(Br)cc1 | x | x | x | x | n | x
CC1(C)CC(=O)C2=C(C1)Nc1nc(SCCN3CCOCC3)[nH]c(=O)c1C2c1cccs1 (configuration not stated) | n | n | n | n | n | n
Clc1ccc(-c2ccc(-c3nn4c(-c5ccco5)nnc4s3)o2)cc1 | n | n | n | 74 | n | n
CCOc1cccc(-c2nnc3sc(-c4ccc(C)cc4)nn23)c1 | n | n | n | n | n | n
O=C(Nc1ccc2c(c1)Cc1ccccc1-2)[C@@H]1[C@H](C(=O)O)[C@]2(Cl)C(Cl)=C(Cl)[C@@]1(Cl)C2(Cl)Cl | x | x | x | x | n | x
CC(C)c1ccc(-c2c(C#N)c(N)nc(SCC(=O)N3CCCCC3)c2C#N)cc1 | n | n | n | 50[fluorescence artefact?] | n | n
Cc1ccc(-c2nn(CC(=O)Nc3ccc4c(c3)nc3n4CCOC3)c(=O)c3ccccc23)cc1 | n | n | 54[fluorescence artefact?] | 67[fluorescence artefact?] | n | n
O=C(O)[C@@H]1O[C@H]1C(=O)O | x | x | x | x | n | x
Nc1ccc(NC(=O)c2cccs2)c(Cl)c1 | n | 237[fluorescence artefact?] | n | n | n | n
CCOc1ccc(-n2c(Cc3cc(=O)[nH]c(=O)[nH]3)nnc2SCC(=O)OC)cc1 | n | n | n | n | n | n
CCOC(=O)c1ccc(N2C(=O)c3n[nH]c(C)c3C2c2ccc(OC)cc2)cc1 (configuration not stated) | n | n | n | 99[fluorescence artefact?] | n | n
CCCC(=O)Nc1cccc(NC(=O)CN2CCN(c3ccccc3OC)CC2)c1 | n | n | n | 99[fluorescence artefact?] | n | n
COc1cc(CN2CCCCC2)cc2cc(C(=O)O)c(=O)oc12 | x | x | x | x | n | x
CCOC(=O)Cc1csc(NC(=O)CSc2nc(N)c3c(C)c(C)sc3n2)n1 | n | n | n | n | n | n
O=C1c2ccccc2C(=O)c2c(NC(=O)c3ccc4c5c(ncnc35)-c3ccccc3C4=O)cccc21 | x | x | x | x | n | x
CCC(=O)Nc1nc(-c2ccccc2)ns1 | n | n | n | n | n | n
Cc1ccc(CSc2nnc(-c3ccc4c(c3)OCO4)o2)cc1 | x | n | n | n | n | n
O=C(O)C1CCCCC1C(=O)NCc1ccc(F)cc1 (configuration not stated) | n | n | n | n | n | n
Cn1c(SCC(=O)Nc2sccc2C#N)nnc1-c1ccccc1 | n | n | n | 53 | n | n
Nc1ccc(-n2c(N)c(C(=O)NCc3ccc4c(c3)OCO4)c3nc4ccccc4nc32)cc1 | n | n | n | 79.5[fluorescence artefact?] | n | n
CC(C)Cn1cnc2c(SCc3ccc(Cl)cc3Cl)nc(N)nc21 | x | x | x | x | n | x
CCC1=C2CC[C@H]3C(=O)N(C)C(=O)[C@H]3[C@H]2[C@@]2(Cc3ccccc3)C(=NCC3CC3)OC(=O)N2C1=O | n | x | x | x | x | x
C[C@H]1CN(CCO)CCN1c1ccccc1 | x | x | x | x | n | x
O=c1c2c(nc3cc(-c4cccc(Cl)c4)[nH]n13)CCC2 | 2 | n | n | n | n | n
COc1cc(NC(=O)CCNC(=O)Cn2cnc3ccccc3c2=O)cc(OC)c1OC | n | n | n | 83.1[fluorescence artefact?] | n | n
SMILES | MT1-MMP txn act | ERa coact pot | ERb coact inh | ERa coact inh | Smad3 inh | Candida biofilm
Cn1c(C(=O)NCCN2CCOCC2)cc2c(=O)n(C)c3ccccc3c21 | n | n | n | n | n | n
CCOc1ccc(NC(=O)CCCc2cc(-c3ccc(OCC)cc3)on2)cc1 | n | 204 | n | n | n | n
c1ccc(Nc2ncnc3c2oc2ccccc23)cc1 | n | n | n | n | n | n
CC(C)(CO[C@@H]1C[C@@H]2CC[C@@]1(C)C2(C)C)[N+](=O)[O-] | x | x | x | x | n | x
COC(=O)[C@@]1(Cc2ccc(OC)cc2)[C@H]2c3cc(C(=O)N4CCCC4)n(CCc4ccc(OC)c(Br)c4)c3C[C@H]2CN1C(=O)c1ccccc1 | n | x | x | x | x | x
O=C(COc1cccc(Cl)c1)Nc1nc(-c2ccc(S(=O)(=O)N3CCOCC3)cc2)cs1 | n | 202 | n | n | n | n
C[C@@]12CC[C@@H]3[C@H](CCC4=CC(=O)CC[C@]43C)[C@H]1CC[C@H]2C(=O)Cn1cnc2c(=S)nc[nH]c21 | x | x | x | x | n | x
COc1ccccc1-c1nnc2sc(-c3cnccn3)nn12 | n | n | 65 | 52[fluorescence artefact?] | n | n
Oc1c(Cl)cc(Cl)c2c1NCCC2 | n | n | 70[fluorescence artefact?] | 89[fluorescence artefact?] | n | n
COC(=O)c1cc2oc(C)cc2n1CC(=O)Nc1ccc(OC)c(OC)c1OC | n | n | n | n | n | n
COc1ccc2cc3c(N)nn(C(=O)Cc4ccc(Cl)cc4)c3nc2c1 | x | n | n | 60.0 | n | n
O=C(Cn1nc(-c2ccccc2)c2ccccc2c1=O)Nc1ccc2c(c1)nc1n2CCOC1 | n | 209[fluorescence artefact?] | n | n | n | n
O=C(Cc1sc(-c2ccccc2Cl)nc1-c1ccccc1)Nc1ccc(F)cc1 | n | n | n | n | n | n
COC(=O)C1=C(O)/C(=C\c2ccc(CNC(=O)C(=O)Nc3ccc(C)c(C)c3)o2)N=C1C | n | n | n | 73.8 | n | n
CC1=C/C(=N\O)[C@H]([C@@H]2C=C(C)CC(C)(C)[C@H]2O)C(C)(C)C1 | x | x | x | x | n | x
CCOc1ccccc1-c1nc(-c2ccc(NC(=O)Cc3ccc(OC)cc3)cc2)no1 | n | 287[fluorescence artefact?] | 50[fluorescence artefact?] | n | n | n
Cn1cnc([N+](=O)[O-])c1[Se]c1nc(N)nc2c1ncn2[C@H]1O[C@@H](CO)[C@H](O)[C@H]1O | x | x | x | x | 75.2 | x
N#Cc1c(N)nc(SCC(=O)NC2CCCCC2)c(C#N)c1-c1ccc(Cl)cc1 | n | n | 51[fluorescence artefact?] | 66[fluorescence artefact?] | n | n
COc1ccccc1-c1nnc2sc(-c3ccc(N(C)C)cc3)nn12 | n | x | x | x | x | x
Cc1ccc(S(=O)(=O)C2(C(=O)N3CCCCCC3)CC2)cc1 | n | n | 80.4[fluorescence artefact?] | n | n | n
Cn1c(SCC(=O)n2c3c(c4ccccc42)CCCC3)nnc1-c1ccccc1 | n | n | n | n | n | n
COc1ccc(CNC(=O)CSc2nc(-c3ccccc3)cc(-c3cccs3)c2C#N)cc1 | n | n | n | n | n | n
COc1ccc(-n2c(SCC(=O)N3CCCC3)nc3c([nH]c4ccccc43)c2=O)cc1 | n | n | 60[fluorescence artefact?] | 87 | n | n
CSc1nc2c(c(=O)[nH]1)C(c1cccs1)C1=C(CCCC1=O)N2 (configuration not stated) | n | n | 56.2 | n | n | n
O=C(O)[C@@H]1[C@H](C(=O)Nc2ncccn2)[C@@H]2C=C[C@H]1O2 | x | x | x | x | n | x
SMILES | MT1-MMP txn act | ERa coact pot | ERb coact inh | ERa coact inh | Smad3 inh | Candida biofilm
COc1ccc(C(c2nnnn2C2CCCC2)N2CCN(C3CCCC3)CC2)cc1OC (configuration not stated) | n | n | n | n | n | n
C[C@@H]1C=C[C@](Cc2ccccc2)(C(=O)NCCCNc2ncc(C(F)(F)F)cc2Cl)N1C(=O)c1ccccc1 | n | x | x | x | x | x
c1ccc2cc(-c3cc(-c4cc(-c5ccc6ccccc6c5)on4)no3)ccc2c1 | x | x | x | x | n | x
CCSc1nc2c(cnn2-c2ccc(C)c(C)c2)c(=O)[nH]1 | n | 238.8[fluorescence artefact?] | 64.7[fluorescence artefact?] | 70.4[fluorescence artefact?] | n | n
O=c1c2c([nH]c3ccccc13)C(=C1CCCC1)CC2 | n | n | 84.1 | 76.7[fluorescence artefact?] | n | n
O=C(Oc1cccc(-n2cnnn2)c1)c1sc2ccccc2c1Cl | n | 245.7 | n | n | n | n
N=C(N)c1ccc(-c2ccc(-c3ccc(C(=N)N)cc3)o2)cc1 | x | x | x | x | n | x
COc1cc(NCCC(=O)O)c2ncccc2c1 | x | x | x | x | n | x

Bioassay records (PubChem BioAssay)
